Pf growth 48h = inhibits P. falciparum growth in the first generation, 48 h. P. falciparum luciferase growth in erythrocytes, 48 h. Potency, µM (titrated, usually from 28.7 µM), most hits filed as inhibitors. 310,000 compounds, 5.9% hits
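Luciferase-expressing P. falciparum in infected erythrocytes (2% hematocrit, 0.1% parasitemia final) in RPMI 1640/0.5% Albumax were exposed to compound for 48 hours at 37 C, 5% CO2; growth read as luminescence.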
Pf growth 96h = inhibits malaria parasite growth, 96 h; Potency, µM (doses to about 28.7 µM), most hits filed as inhibitors; 320,000 compounds, 6.9% hits; P. falciparum luciferase reporter growth, 96 h
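96 h incubation, 37 C, 5% CO2, of luciferase-reporter P. falciparum-infected RBCs (2% hematocrit, 0.05% parasitemia final) with test compounds; endpoint luminescence.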
SARS PLP yeast = SARS-CoV PLP inhibition in yeast. S. cerevisiae expressing SARS-CoV PLpro, growth rescue. Potency, µM (series often up to 32.9 µM), usual class: activators. 330,000 compounds, 0.19% hits. AID 485353; calls by dose curve; further: nearly all actives have a fitted effect of over 55% in size
Cycloheximide cs = affects cycloheximide protein synthesis inhibition readout, counter-screen | cell reporter, cycloheximide protein synthesis inhibition counterscreen | max response, % | 300,000 compounds, 12% hits | AID 2314; in the data active means max response mostly above about 13%, no sharp cut-off; inactive means mostly below about 14%; further: read at 38.3 µM for the half of the compounds with a filed dose
AMA1 RON2 block = inhibitors of Plasmodium falciparum AMA1-RON2 interaction; AlphaScreen AMA1-biotinylated RON2 peptide binding; Potency, µM (top dose mostly 58.2 µM), usual class: inhibitors; 360,000 compounds, 0.2% hits; AID 720542; further: nearly all actives have a fitted effect of over 45% in size
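AMA1 (3D7) with his tag at 25 nM final met compounds first, then biotinylated RON2 peptide at 25 nM; detection used donor plus acceptor beads, 10 µg/mL apiece, read by AlphaScreen after 30 min at room temperature.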
Shiga toxin inh = blocks Shiga toxin action in Vero cells; inhibition, % at 38.7 µM; 290,000 compounds, 9.2% hits; AID 2315; Vero cells, Shiga toxin protein synthesis inhibition reporter; in the data active means inhibition mostly above about 28%, no sharp cut-off; inactive means mostly below about 43%
Each line names hits and unclear results; the compound was inactive in the other large screens; ! = repeats disagree. Shown are actives, neighbours in structure and some others; about 19% of the full set was active somewhere. Unless noted, the call rests on the fitted dose curve; in most records, active means well fitted curve in the direction sought with a large enough effect; inconclusive means small, poorly fitted or top-dose-only effect, or another doubt; inactive means no such curve, though single readings can be large; an effect the other way counts as inactive or inconclusive.

COc1ccc2[nH]c(C(=O)NCc3ccccc3)c(C)c2c1	AMA1 RON2 block inconclusive
CC(=O)Nc1ccc(OC(=O)CC2SC(=O)NC2=O)cc1 (stereo not given)	none (no result: Pf growth 48h)
O=C(NCCCN1CCOCC1)c1ccc(Sc2ccc(Br)cc2)c([N+](=O)[O-])c1	Pf growth 96h 15µM
Cc1ccc(/C=N/NC(=O)c2cc(C)oc2C)o1	Cycloheximide cs 15
COc1ccc(C[C@H]2CN3C(=NC[C@@H]3Cc3ccccc3)N2C[C@H](C)NC(=O)CCC2CCCCC2)cc1	Pf growth 48h 1.65µM, Pf growth 96h 2.62µM (no result: AMA1 RON2 block)
CC(C)C[C@H](NC(=O)NC1CCCc2ccccc21)C(=O)O (stereo not given in full)	Pf growth 48h 2.3µM
Cc1c(OC(C)C(=O)N2C[C@H]3C[C@@H](C2)c2cccc(=O)n2C3)ccc2c3c(c(=O)oc12)CCC3 (stereo not given in full)	Pf growth 96h 10µM
COc1ccc(-n2c(SCC(=O)Nc3ccc(Br)cc3)nc(O)cc2=O)cc1	Pf growth 48h inconclusive
Cc1noc(NC(=O)c2ccccc2)c1C#N	none
COc1cc(SC)ccc1C(=O)Nc1ccon1	Pf growth 96h inconclusive, Cycloheximide cs 34, Shiga toxin inh 60
CCOC(=O)/C(=C/c1ccco1)NC(=O)c1ccc(Br)o1	Pf growth 96h inconclusive
Fc1ccccc1/C=N/n1cc(-c2ccccc2)[nH]c1=S	Pf growth 48h inconclusive, Pf growth 96h inconclusive, Cycloheximide cs 18, Shiga toxin inh 64
CC1CCCCN1C(=S)Nc1ccc2nc3n(c(=O)c2c1)CCCCC3 (stereo not given)	none
C=CCN1C(=O)C2(NNc3ccccc3O2)c2ccccc21 (stereo not given)	Pf growth 96h 11.7µM (no result: Pf growth 48h)
O=C(CCNS(=O)(=O)c1ccc(OC(F)(F)F)cc1)N1CCN(S(=O)(=O)c2cccc(F)c2)CC1	none (no result: Cycloheximide cs, Shiga toxin inh)
CC(C)OC(=O)CSc1nc2cc3c(cc2cc1C#N)OCO3	none
CN(Cc1ccccc1)CC(O)COc1ccc(CNCCc2cccnc2)cc1 (stereo not given)	Pf growth 48h 5.2µM
COc1ccc(CN2CCN(C(=O)c3ccc(S(=O)(=O)N4CCCCCC4)cc3)CC2)cc1F	Pf growth 48h 13µM, Pf growth 96h inconclusive (no result: Cycloheximide cs, Shiga toxin inh)
CC(CCc1ccccc1)NC(=O)C1CCN(S(=O)(=O)c2ccc(F)cc2)CC1 (stereo not given)	Pf growth 96h inconclusive
COc1cc(SC)ccc1C(=O)Nc1ccccn1	Cycloheximide cs 34
COc1ccccc1CNC(=S)Nc1ccc2nc(N3CCN(C)CC3)cc(C)c2c1	Pf growth 48h 6.6µM
Cc1ccc(C2=NCN(c3ccc(C(=O)O)cc3)C(=S)N2)cc1	Cycloheximide cs 39 (no result: AMA1 RON2 block)
O=C(Nc1ccc(Br)cc1)c1ccc(CSC2=NCCS2)cc1	Pf growth 96h inconclusive, Cycloheximide cs 61.5, Shiga toxin inh 80.5
Cc1ccc(CNC(=O)COC(=O)c2ccc(S(=O)(=O)N3CCOCC3)cc2)cc1	none (no result: Pf growth 48h, Pf growth 96h, Cycloheximide cs, Shiga toxin inh)
Cc1cc(O)c(C(C)C)cc1NC(=O)Nc1cc(Cl)ccc1Cl	none (no result: Pf growth 48h, Pf growth 96h, SARS PLP yeast, Cycloheximide cs, Shiga toxin inh)
O=C(NNC(=S)Nc1ccccc1C(F)(F)F)C1CC1	none
CCCOc1ccc(/C=N/n2nnnc2N)cc1OC	none
CC(=O)Oc1ccc(C(=O)Nc2cccc(C(=O)c3ccc(C)c(C)c3)c2)cc1	Pf growth 48h 12µM
O=C(Cn1cnc2ccccc2c1=O)c1ccc(Cl)cc1	Cycloheximide cs 44, Shiga toxin inh 120
CCOc1ccc(CN2CCNC(=O)C2CC(=O)NCc2csc(C(C)C)n2)cc1 (stereo not given)	Pf growth 48h inconclusive
COc1cc([N+](=O)[O-])ccc1NC(=O)CC(C)C	none
COc1ccc(/C(O)=C2/C(=O)C(=O)N(Cc3ccco3)C2c2cccs2)cc1 (stereo not given)	none
Cc1cccc(NC(=S)N/N=C/c2cccc(O)c2)c1C	Cycloheximide cs 19.0
S=C(NCC1CCCO1)Nc1ccc(Nc2ccccc2)cc1 (stereo not given)	Pf growth 96h 11.7µM, AMA1 RON2 block inconclusive
O=C(CN1CCCCC1)Nc1cc(S(=O)(=O)N2CCOCC2)ccc1N1CCCC1	Pf growth 96h inconclusive (no result: Cycloheximide cs, Shiga toxin inh)
COc1cc(C=NOC(=O)Nc2ccccc2)cc(OC)c1OC	none (no result: Pf growth 48h, Pf growth 96h, SARS PLP yeast, Cycloheximide cs, Shiga toxin inh)
CN1/C(=C\C(=O)c2ccco2)c2ccccc2CC1(C)C	Pf growth 96h 9.3µM
FC(F)Oc1ccc(NC(=S)NCCc2ccccn2)cc1	Cycloheximide cs 28.9
COc1ccc(/C(N)=N/OC(=O)/C=C/c2ccccc2)cc1	Pf growth 48h inconclusive
COc1ccc2c(c1)oc(=O)c1c3ccccc3[nH]c21	Pf growth 48h inconclusive, Pf growth 96h inconclusive, Cycloheximide cs 62, Shiga toxin inh 57
CCC1CCCCN1C(=O)CN1C(=O)c2ccccc2S1(=O)=O (stereo not given)	Pf growth 48h inconclusive (no result: Cycloheximide cs, Shiga toxin inh)
Cc1cccc(/C=C2\Oc3cc(OS(C)(=O)=O)ccc3C2=O)c1	Cycloheximide cs 26
CCOC(=O)/C=C/C(=O)OCC(=O)Nc1c(Cl)cccc1Cl	Pf growth 48h 13µM
Cc1cc(C(=O)CSc2cccc[n+]2[O-])c(C)n1-c1ccc(Br)cc1	Pf growth 96h 6.6µM, Cycloheximide cs 35, Shiga toxin inh 91 (no result: AMA1 RON2 block)
CN(C(=O)Cc1c(C(=O)O)n(C)c2ccccc12)c1ccc(F)cc1	Pf growth 96h inconclusive
O=C(Nc1ccccc1F)Nc1ccc([N+](=O)[O-])cc1Cl	Cycloheximide cs 9.8, Shiga toxin inh 29.0
C=CCN=C1N[C@@H](c2ccc(Br)cc2)C(C(=O)OC)=C(C)N1Cc1ccccc1	Pf growth 48h inconclusive, Pf growth 96h inconclusive (no result: AMA1 RON2 block)
CCN1CCN(C(=S)c2ccc([N+](=O)[O-])cc2)CC1	none
CC(=O)CSc1ncnc2c1oc1ccccc12	Cycloheximide cs 12.0
O=C(Nc1ccc(Cl)c(Cl)c1)OCc1cccnc1	Pf growth 96h inconclusive, Cycloheximide cs 20, Shiga toxin inh 42
CC(=O)Nc1nc2ccccc2[nH]1	none
COc1ccc2[nH]c3c(NCc4ccco4)ncnc3c2c1	Pf growth 48h inconclusive, Cycloheximide cs 35.7, Shiga toxin inh 96.7
Cn1nnnc1SCC(=O)Nc1ccc2c(c1)OCO2	Pf growth 96h inconclusive, Cycloheximide cs 26, Shiga toxin inh 114
COc1cc(C(=O)N2CCCCCCC2)ccc1OC1CCN(C(C)=O)CC1	Pf growth 48h inconclusive, Pf growth 96h inconclusive, Cycloheximide cs 30.2, Shiga toxin inh 42.7
CNC(=O)CSc1nnc(-c2ccco2)n1-c1cc(C)ccc1C	Pf growth 96h 12µM
C/C(=N\Nc1ccc([N+](=O)[O-])cc1)c1ccc(N2CCOCC2)cc1	none
O=C(c1cc(COc2ccc(F)cc2Cl)on1)N1CCN(C2CCCC2)CC1	Pf growth 96h inconclusive
CCn1c(SCC(=O)N2CCCc3ccccc32)nnc1-c1cccs1	Pf growth 48h inconclusive
OCCN1C2=NCCCN2c2ccccc21	Pf growth 96h 7.38µM
CCN1CCN(C(=O)/C(C#N)=C/c2ccc(OC(F)F)cc2)CC1	none
CNS(=O)(=O)c1cccc(C(=O)OC2CCCCC2=O)c1 (stereo not given)	Pf growth 96h inconclusive
O=C(COc1cccc(C(F)(F)F)c1)Nc1cccc(S(=O)(=O)NC2=NCCCCC2)c1	none (no result: Pf growth 48h, Pf growth 96h, SARS PLP yeast, Cycloheximide cs, Shiga toxin inh)

Screens: PubChem BioAssay, National Center for Advancing Translational Sciences (NCATS)
